Several values for one entry are separate records, joined by “and”; a condition that tells them apart may be missing. Equal entries are not always repeated. Results filed as inconclusive are left out. Activity calls are given as the source filed them. How the source made its calls: active means hit-call score of the fitted dose curve at least 0.9, where 1 is the maximum; inconclusive means response in the unintended direction; inactive means score below 0.9.
target: Luciferin 4-monooxygenase (Photinus pyralis) (UniProt P08659); experiment: CCTE_Simmons_QuantiLum_inhib_2: CCTE's Firefly Luciferase Inhibition Assay, Simmons Lab (AID 2283767);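 on AC50: potency for inhibitors that lower luciferase luminescence relative to DMSO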
Sequence (P08659 whole entry, looked up): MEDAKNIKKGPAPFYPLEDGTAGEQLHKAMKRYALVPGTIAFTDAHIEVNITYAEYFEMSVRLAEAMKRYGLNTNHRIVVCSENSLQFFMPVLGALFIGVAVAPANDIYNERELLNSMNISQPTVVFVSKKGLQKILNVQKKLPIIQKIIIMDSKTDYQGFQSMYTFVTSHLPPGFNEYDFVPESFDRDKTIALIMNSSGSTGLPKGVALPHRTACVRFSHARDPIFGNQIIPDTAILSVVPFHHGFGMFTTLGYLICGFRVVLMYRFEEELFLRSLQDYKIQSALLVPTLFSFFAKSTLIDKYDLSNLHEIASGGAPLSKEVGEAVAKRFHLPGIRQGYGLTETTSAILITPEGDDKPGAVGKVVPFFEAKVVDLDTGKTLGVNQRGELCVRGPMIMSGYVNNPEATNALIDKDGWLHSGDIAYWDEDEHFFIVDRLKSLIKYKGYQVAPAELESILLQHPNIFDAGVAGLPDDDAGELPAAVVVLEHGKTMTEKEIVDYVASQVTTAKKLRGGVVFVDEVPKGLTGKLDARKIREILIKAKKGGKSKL
Method: CCTE_Simmons_QuantiLum_inhib_2 is a biochemical, single-readout assay that uses purified luciferase enzyme in a cell-free assay.Measurements were taken 0.5 hour after chemical dosing in a 384-well plate.CCTE_Simmons_QuantiLum_inhib_2 is the assay component measured from the CCTE_Simmons_QuantiLum_inhib_2 assay. It is designed to make measurements of enzyme activity, a form of enzyme reporter, as detected with bioluminescence signals by Luciferase-coupled Quantilum levels technology. This is a secondary assay to CCTE_Simmons_AUR_TPO to evaluate nonspecific enzyme inhibition.Data from the assay component CCTE_Simmons_QuantiLum_inhib_2 was analyzed at the endpoint, CCTE_Simmons_QuantiLum_inhib_2, in the positive analysis fitting direction relative to DMSO as the negative control and baseline of activity. Using a type of enzyme reporter, measures of enzyme activity for loss-of-signal activity can be used to understand inhibition of firefly luciferase. This is an assay endpoint to indicate nonspecific protein inhibition for comparison to aeid 1508 for thyroperoxidase inhibition. To generalize the intended target to other relatable targets, this assay endpoint is annotated to the oxidoreductase intended target family, where the subfamily is monooxygenase.
Quanti-Lum recombinant luciferase (Promega; Madison, Wisconsin) was diluted to 76.9 ng/ml with 200mM potassium phosphate buffer supplemented with 1 mg/ml bovine serum albumin and 65ul (5ng recombinant luciferase) per well was dispensed into opaque, white 384-well plates (Greiner, BioExpress) using an automated liquid handler (BioTek MicroFlo) with a plastic 5 ul tubing cassette. Test compounds were administered using the HDRT as described earlier to achieve a 0.5% final DMSO concentration. Microplates were incubated at 37C in the dark for 30min to mimic the AUR-TPO assay conditions. Luciferase detection reagent (25 ul per well; 9.2 mM dithiothreitol, 75uM Coenzyme A, 147uM dATP, 150uM D-luciferin, 8.9 mM Tricine, 297uM (MgCO3)4.Mg(OH)2.5H20, 742uM MgSO4, 27.8uM EDTA, pH 7.8, final assay concentrations) was then added using a BMG Clariostar plate reader equipped with syringe injectors (BMG LabTech; GmbH). Plates were read using a kinetic luminescence protocol (top read) whereby each well was individually injected with luciferase detection reagent immediately prior to measurement. Three biological replicates of technical singles were run for every chemical concentration tested. A titrated range of LUCINH2 served as a positive control on each plate of the luciferase inhibition screening assay. Test chemicals were administered as a titrated series of 8 concentrations from 5 nM up to 87.5 uM [final] for 30 minutes prior to single endpoint detection. Dimethylsulfoxide [DMSO] was used as the vehicle control. Luciferase Inhibitor I [2-(5-(2-Methoxyphenyl)-1,2,4-oxadiazol-3-yl)pyridine] was used as the positive control and was administered as a titrated series of 8 concentrations from 1 nM up to 100 uM [final].

Row | SMILES | outcome | AC50
1 | COP(=O)(OC)SCn1c(=O)oc2cc(Cl)cnc21 | inactive | 
2 | CCCSP(=O)(OCC)Oc1ccc(Br)cc1Cl (stereo not drawn) | inactive | 
3 | CCOP(=S)(Oc1cnc(C(C)(C)C)nc1)OC(C)C (stereo not drawn) |  | 61.8 µM (active)
4 | COP(=O)(NC(C)=O)SC (stereo not drawn) |  | 37.5 µM (active)
5 | CCOC(=O)CC(SP(=O)(OC)OC)C(=O)OCC (stereo not drawn) | inactive | 
6 | CCOP(=S)(OCC)OC(Cl)C(Cl)(Cl)Cl (stereo not drawn) | inactive | 
7 | CCOP(=O)(NC(C)C)Oc1ccc(SC)c(C)c1 (stereo not drawn) | inactive | 
8 | C=C(C)[C@H]1Cc2c(ccc3c2O[C@@H]2COc4cc(OC)c(OC)cc4[C@@H]2C3=O)O1 | inactive | 
9 | CCCSP(=O)(OCC)SCCC | inactive | 
10 | CCCOCC(=Nc1ccc(Cl)cc1C(F)(F)F)n1ccnc1 |  | 36.8 µM (active)
11 | CCC(=O)Nc1ccc(Cl)c(Cl)c1 | inactive | 
12 | CCOP(=S)(OCC)Oc1ccc([N+](=O)[O-])cc1 |  | 26.9 µM (active)
13 | S=C1NCCN1 |  | 1.9 µM (active)
14 | CC1(C(=O)Nc2ccc(O)c(Cl)c2Cl)CCCCC1 | inactive | 
15 | CN(C)[C@@H]1C(=O)C(C(N)=O)=C(O)[C@@]2(O)C(=O)C3=C(O)c4c(O)cccc4[C@@](C)(O)[C@H]3[C@H](O)[C@@H]12 |  | 714 nM (active) and 72.3 µM (active)
16 | CCOP(=S)(OCC)Oc1ccc2c(C)c(Cl)c(=O)oc2c1 | inactive | 
17 | N#CSCSC#N |  | 53.8 µM (active)
18 | CCC(=NOC/C=C/Cl)C1=C(O)CC(C2CCOCC2)CC1=O (stereo not drawn) | inactive | 
19 | C#CCC1=C(C)C(OC(=O)C2C(C=C(C)C)C2(C)C)CC1=O (stereo not drawn) | inactive | 
20 | CSC1=N[C@@](C)(c2ccccc2)C(=O)N1Nc1ccccc1 | inactive | 
21 | CCOP(=O)(SC(C)CC)N1CCSC1=O (stereo not drawn) | inactive | 
22 | CCOP(=S)(OCC)Oc1cc(C)nc(C(C)C)n1 | inactive | 
23 | O=c1ccc(=O)[nH][nH]1 | inactive | 

Source: PubChem BioAssay (EPA / NIEHS)
